{"source": "PubChem BioAssay AID488890", "about": "(Southern Research Specialized Biocontainment Screening …, 2010)", "note": "Out of some 320,000 compounds screened, about 1,300 (0.41%) were called active. Inconclusive results (about 3%) are left out. No rule for the calls is given here. These entries were drawn from the full list. Results with a measured potency or affinity are listed apart.", "data": [{"assay": "growth inhibition of non-replicating M. tuberculosis (AID 488890);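 also: plate controls were DMSO cells for no effect and high antibiotic wells for full effect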", "conditions": "Mycobacterium tuberculosis non-replicating, at 25 µM, stronger effect = higher value", "units": {"inhibition": "%"}, "values": [{"smiles": "O=C(NCc1cccs1)C1CC1", "inhibition": -9.67}, {"smiles": "O=C(NCCCNC(=O)c1cccs1)c1cccs1", "inhibition": -16.1}, {"smiles": "O=C(CC1CCCCC1)NCc1ccccc1Cl", "inhibition": 33}, {"smiles": "O=C(CC1CCCCC1)NCc1ccc(Cl)cc1", "inhibition": 11}, {"smiles": "O=C(CCCCC(=O)NCc1cccs1)NCc1cccs1", "inhibition": 1.23}, {"smiles": "O=C(NCc1cccs1)C12CC3CC(CC(C3)C1)C2", "inhibition": 26.9}, {"smiles": "O=C(NCc1cccs1)C1CCCCC1", "inhibition": 54}, {"smiles": "O=C(NCCCCNC(=O)c1cccs1)c1cccs1", "inhibition": -0.35}, {"smiles": "COc1ccc(C(CNC(=O)c2ccccc2SC)N(C)C)cc1", "note": "(stereo unspecified)", "inhibition": -4.14}, {"smiles": "CCCCN(C(=O)CSc1nnc(-c2ccccc2)n1C)c1c(N)n(Cc2ccccc2)c(=O)[nH]c1=O", "inhibition": 8.96}, {"smiles": "Cc1nc2sc(C)c(C)c2c(=O)[nH]1", "inhibition": 3.35}, {"smiles": "COc1cc(CN2CCNCC2)cc(OC)c1OC", "inhibition": -14.6}, {"smiles": "COC(=O)c1ccc(NC(=O)COc2ccc(S(=O)(=O)NC(C)(C)C)cc2)cc1", "inhibition": -11.9}, {"smiles": "CC(NC(=O)CN1C(=O)NC2(CCc3ccccc32)C1=O)c1ccccc1", "note": "(stereo unspecified)", "inhibition": 15.4}, {"smiles": "CNNC(=S)Nc1ccc(Cl)cc1", "inhibition": -0.3}, {"smiles": "Cc1nnc(NC(=O)CSc2n[nH]c(-c3ccccc3C)n2)s1", "inhibition": 5.17}, {"smiles": "CC(=O)Nc1cccc(NC(=O)c2ccc(Br)cc2)c1", "inhibition": -8.54}, {"smiles": "CC(=O)/C(=N/Nc1ccccc1C)N1CCOCC1", "inhibition": 9.51}, {"smiles": "O=C(CCC1CCCCC1)NCc1ccncc1", "inhibition": 29}, {"smiles": "O=C(CCC1CCCC1)Nc1ccc([N+](=O)[O-])cn1", "inhibition": 67.7}, {"smiles": "O=C(CC1CCCCC1)NCc1ccccn1", "inhibition": 69.6}, {"smiles": "O=C(CCC1CCCCC1)NCc1ccccn1", "inhibition": 79.4}, {"smiles": "O=C(CC1CCCCC1)NCc1ccc(F)cc1", "inhibition": 55.7}, {"smiles": "O=C(O)CCC(=O)Nc1ccc(Br)cn1", "inhibition": -12.1}, {"smiles": "O=C(CN1C(=O)NC2(CCCc3ccccc32)C1=O)N1CCCCC1", "note": "(stereo unspecified)", "inhibition": 6.72}, {"smiles": "Nc1ccc(Br)cc1C(=O)c1ccccc1", "inhibition": 53.2}, {"smiles": "CCN(CC(=O)Nc1c(F)cccc1F)C(=O)CCCc1c[nH]c2ccccc12", "inhibition": -0.99}, {"smiles": "CCOC(=O)c1cc(-c2ccccc2)n(CC2CC(c3ccc(OC)cc3)=NO2)n1", "note": "(stereo unspecified)", "inhibition": 0.81}, {"smiles": "COc1cc(C(=O)OCC2CC(c3ccccc3)=NO2)cc(OC)c1OC", "note": "(stereo unspecified)", "inhibition": 3.53}, {"smiles": "CC(=O)c1cc(NC(=O)c2ccccc2)c(=O)oc1C", "inhibition": 54.9}, {"smiles": "Cc1oc(=O)c(NC(=O)c2ccccc2)cc1C(N)=O", "inhibition": -8.22}, {"smiles": "N/C(=N\\OC(=O)c1ccc2ccccc2c1)c1ccccn1", "inhibition": 15.8}, {"smiles": "COc1cccc(NC(=O)C(C)N2C(=O)c3ccccc3S2(=O)=O)c1", "note": "(stereo unspecified)", "inhibition": -2.17}, {"smiles": "COc1ccc(-c2c([C@H]3[C@H]4C=CC[C@@H](C)[C@@H]4C(=O)N3Cc3ccccc3)ccc3ccccc23)cc1OC", "inhibition": 60.8}, {"smiles": "COc1ccc(/C=N/Nc2cc(C)nc(N)n2)cc1", "inhibition": 27.6}, {"smiles": "Cc1ccc(/C=N/Nc2cc(C)nc(N3CCOCC3)n2)cc1", "inhibition": 5.46}, {"smiles": "Cc1cc(N/N=C/c2ccc(F)cc2)nc(NCc2ccccc2)n1", "inhibition": 60.8}, {"smiles": "COc1ccc(/C=N/Nc2cc(C)nc(N3CCOCC3)n2)cc1", "inhibition": -21.2}, {"smiles": "O=C(O)CC(NC(=O)c1cccc(F)c1)c1ccc(OC2CCCC2)cc1", "note": "(stereo unspecified)", "inhibition": -8.15}, {"smiles": "CCCCC(=O)Nc1ccc(C(=O)c2ccccc2)cc1", "inhibition": -5.55}, {"smiles": "CCn1cc(CNC(=S)Nc2cccc(Cl)c2C)cn1", "inhibition": 72.5}, {"smiles": "C/C=C\\C(=O)Nc1cccc(C2=NOC3(C2)C[C@@H](C(N)=O)N(C(=O)C2(C)CC2)C3)c1", "note": "(stereo partly specified)", "inhibition": 2.93}, {"smiles": "CC(=O)Nc1ccc(NC(=O)CN(C)S(=O)(=O)c2ccc3nc(C)sc3c2)cc1", "inhibition": 6.18}, {"smiles": "COc1ccc(OC)c2sc(NC(=O)CCSc3ccccc3)nc12", "inhibition": 14.7}, {"smiles": "CCC(=O)Nc1nc2c(OC)ccc(C)c2s1", "inhibition": -15}, {"smiles": "COc1ccc(CNC(=O)C(=O)NCC2OCCN2S(=O)(=O)c2ccc3c(c2)OCCO3)cc1", "note": "(stereo unspecified)", "inhibition": -1.2}, {"smiles": "CCOc1ccc(NC(=O)CCNS(=O)(=O)c2ccc3c(c2)CC(C)N3C(C)=O)cc1", "note": "(stereo unspecified)", "inhibition": -1.02}, {"smiles": "CCOC(=O)C1CCN(Cc2ccc(OCc3ccccc3)c(OC)c2)CC1", "inhibition": 6.11}, {"smiles": "CCN1C(=O)N/C(=C/c2ccc(Sc3ccc(C)cc3)o2)C1=O", "inhibition": 39.1}, {"smiles": "O=C1NN(c2ccccc2)C(=O)/C1=C/c1ccc(-c2ccc(C(=O)O)cc2)o1", "inhibition": 37.2}, {"smiles": "Cc1ccc(N2NC(=O)/C(=C/c3ccc(-c4ccc(Cl)c(C(=O)O)c4)o3)C2=O)cc1", "inhibition": 26.2}, {"smiles": "CC1=CN2C(=N)/C(=C/c3ccc(Sc4ccc(C)cc4)o3)C(=O)N=C2S1", "inhibition": -10.5}, {"smiles": "CCN(CC)C(=O)COc1ccc(-c2ccccc2)cc1", "inhibition": 37.2}, {"smiles": "CC(NC(=O)COc1ccc(Br)cc1)C1CCCO1", "note": "(stereo unspecified)", "inhibition": 0.437}, {"smiles": "CC(C)C(C)NC(=O)COc1ccc(-c2ccccc2)cc1", "note": "(stereo unspecified)", "inhibition": -4.32}, {"smiles": "COc1ccc(CCC(=O)NC(C)C2CCCO2)cc1", "note": "(stereo unspecified)", "inhibition": -3.51}, {"smiles": "CCC(CC)n1[nH]c(=O)c2c(C)cc(C)nc21", "inhibition": -4.61}, {"smiles": "CCCc1nc(SCC(=O)NC2CC2)c2c(C)c(C)sc2n1", "inhibition": 6}, {"smiles": "CC[C@@]12C(=O)N(c3cccc(Br)c3)C(=O)N1[C@H](c1cccc(C)c1)[C@@H]1C(=O)N(Cc3ccccc3)C(=O)[C@@H]12", "inhibition": 23.5}, {"smiles": "O=C(c1ncc[nH]1)c1cccs1", "inhibition": -0.79}, {"smiles": "CCOC(=O)C1CCCN(Cc2ccccc2Cl)C1", "note": "(stereo unspecified)", "inhibition": 21.6}, {"smiles": "CC(NCc1ccc(Cl)cc1)C(O)c1ccccc1", "note": "(stereo unspecified)", "inhibition": 12.6}, {"smiles": "CC(NCc1cccc(OCc2ccccc2)c1)C(O)c1ccccc1", "note": "(stereo unspecified)", "inhibition": 63.5}, {"smiles": "Cn1c(Cc2ccccc2)nnc1SCc1ccc(C(=O)O)cc1", "inhibition": -12}, {"smiles": "CCOC(=O)c1c(C)n(OC)c2ccc3c(no[n+]3[O-])c12", "inhibition": -0.23}, {"smiles": "COn1c2c(c3c4no[n+]([O-])c4ccc31)CCCC2", "inhibition": -5.21}, {"smiles": "CCCCC(=O)Nc1c2c(nn1-c1cccc(C)c1C)CS(=O)(=O)C2", "inhibition": -2.3}, {"smiles": "COc1cc(C(=O)NCc2ccccn2)ccc1OCc1c(C)noc1C", "inhibition": -3.19}, {"smiles": "C=CCN1C(=O)C2(OCCCO2)c2ccccc21", "inhibition": 11.8}, {"smiles": "O=C1N(CCCN2C(=O)C3(OCCO3)c3ccccc32)c2ccccc2C12OCCO2", "inhibition": 0.91}, {"smiles": "O=C1N(CCCCN2C(=O)C3(OCCO3)c3ccccc32)c2ccccc2C12OCCO2", "inhibition": 5.68}, {"smiles": "C=CCN1C(=O)C2(NC(=O)c3ccccc3N2)c2ccccc21", "note": "(stereo unspecified)", "inhibition": -5.15}, {"smiles": "COc1ccccc1C(=O)N1CCN(C2CCN(Cc3ccccc3)CC2)CC1", "inhibition": -21.9}, {"smiles": "COc1ccc(OC(C)C(=O)NC(C)c2ccccc2)cc1", "note": "(stereo unspecified)", "inhibition": -7.62}, {"smiles": "O=C1CCCC(O)=C1C=Nc1ccc(O)cc1", "inhibition": 17.3}, {"smiles": "O=C1CCCC(O)=C1C=Nc1cccc(C(F)(F)F)c1", "inhibition": -1.35}]}]}
